In PubChem BioAssay (EPA / NIEHS):
Active and inactive are the calls of the source. Rule for the calls: active = hit-call score of the fitted dose curve at least 0.9, where 1 is the maximum; inactive = score below 0.9.

Columns and labels:
[1] = APR_HepG2_P-H2AX_72hr: Apredica 72-hour HepG2 Assay for H2AX Phosphorylation (AID 2282916); conditions: imaging, actives raise or lower the signal;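 note: phospho-histone H2A.x immunostain intensity per cell marking DNA damage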
Summary of the method: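 Human hepatoma HepG2 cells are dosed across ten concentrations (0.39 to 200 uM, 0.5% v/v DMSO) and incubated 72 hr. Phospho-histone H2A.x is then detected by antibody staining alongside c-Jun and Hoechst, and quantified by automated fluorescence imaging.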

[2] = APR_HepG2_MitoMembPot_72hr: Apredica 72-hour HepG2 Assay for Mitochondrial Membrane Potential (AID 2282917); conditions: imaging, actives raise or lower the signal
Summary of the method: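 HepG2 cells exposed 72 h to compounds at 0.39–200 uM (0.5% v/v DMSO, duplicates); MitoTracker Red CMXRos 250 nM loaded 30 min before 3.7% formaldehyde fixation, imaged by HCS fluorescence. Bidirectional fit versus DMSO.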

[3] = APR_HepG2_MicrotubuleCSK_72hr: Apredica 72-hour HepG2 Assay for Microtubule CSK Stabilty (AID 2282919); conditions: HepG2 microtubule cytoskeleton, high-content imaging, actives raise or lower the signal
Summary of the method: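 Ten-point dosing (0.39–200 uM, 0.5% DMSO) of HepG2 for 72 hr, with taxol as the cytoskeletal positive control. The cells were formaldehyde-fixed and then stained with alpha-tubulin/Cy5 and Hoechst. Imaging at 20x used a −2 um Z offset for tubulin.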

[4] = APR_HepG2_P-H2AX_24hr: Apredica 24-hour HepG2 Assay for H2AX Phosphorylation (AID 2282920); conditions: high-content imaging, actives raise or lower the signal
Summary of the method: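 HepG2, 24 hr, cpd 0.39–200 uM (10 conc, duplicate), DMSO 0.5% v/v final. Fix 3.7% formaldehyde, Triton X-100 permeabilize, anti-phospho-H2A.x 1:200 + Hoechst 2 ug/mL. Imaged, bidirectional fit vs DMSO.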

[5] = APR_HepG2_StressKinase_72hr: Apredica 72-hour HepG2 Assay for Stress Kinase (AID 2282921); conditions: HepG2 stress kinase (phospho-c-Jun) imaging, actives raise or lower the signal
Summary of the method: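 After a 72 h compound treatment spanning 0.39 to 200 uM, formaldehyde-fixed cells are labelled for phosphorylated c-Jun and nuclei, imaged by automated fluorescence microscopy, and activity is fitted in both directions relative to DMSO controls.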

[6] = APR_HepG2_StressKinase_24hr: Apredica 24-hour HepG2 Assay for Stress Kinase (AID 2282922); conditions: HepG2 stress kinase (phospho-c-Jun) imaging, actives raise or lower the signal
Summary of the method: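 After 24 hr compound treatment (up to 200 uM, final DMSO 0.5% v/v), HepG2 cells are fixed and multiplex-labeled; phospho-c-Jun intensity is captured by high-content fluorescence imaging and analyzed relative to DMSO.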

[7] = APR_HepG2_p53Act_72hr: Apredica 72-hour HepG2 Assay for p53 Activation (AID 2282923); conditions: high-content imaging, actives raise or lower the signal;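 note: average cellular p53 protein immunofluorescence intensity in HepG2 cells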
Summary of the method: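 Imaging-based endpoint: after 72 hr compound exposure (up to 200 uM, 0.5% DMSO), fixed and permeabilized monolayers were labelled with anti-p53 antibody and imaged; signal change in either direction was fitted relative to DMSO controls.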

[8] = APR_HepG2_MitoMass_72hr: Apredica 72-hour HepG2 Assay for Mitochondrial Mass (AID 2282924); conditions: high-content imaging, actives raise or lower the signal;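 note: MitoTracker Red CMXRos stain intensity per cell imaged as mitochondrial mass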
Summary of the method: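 Steps: treat HepG2 72 hr (0.39–200 uM, duplicate wells); load MitoTracker Red CMXRos, 250 nM, 30 min; fix with 3.7% formaldehyde, permeabilise with 0.5% Triton X-100; capture images, nuclei via Hoechst 33342; fit bidirectionally against DMSO.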

[9] = APR_HepG2_NuclearSize_72hr: Apredica 72-hour HepG2 Assay for Nuclear Size (AID 2282925); conditions: high-content imaging, actives raise or lower the signal
Summary of the method: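 Compounds (0.39–200 uM, final DMSO 0.5%) were applied to HepG2 for 72 hr. Cells were then formaldehyde-fixed, permeabilized and labelled with Hoechst 33342. Nuclear diameter was quantified from six images per well.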

[10] = APR_HepG2_MitoticArrest_72hr: Apredica 72-hour HepG2 Assay for Mitotic Arrest (AID 2282918); conditions: high-content imaging, actives raise or lower the signal
Summary of the method: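 Read-out is phospho-histone H3 immunofluorescence with Hoechst nuclear segmentation, imaged at 20x. Human HepG2 liver cells received ten concentrations (0.39–200 uM, final DMSO 0.5% v/v) for 72 hr before fixation. Gain or loss of signal was fitted relative to DMSO.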

Measured: AC50

O=C(O)c1cccc(N(Cc2cccnc2)c2ccc(OC(F)F)c(OC(F)F)c2)c1
inactive: [2] | [3] | [6] | [8]
active: [1] 6.52 µM | [4] 30.8 µM | [5] 15.4 µM | [7] 4.01 µM | [9] 17.4 µM

CCOc1cccc(-n2cc(C(=O)N3CCN(c4cc(C(=O)O)c5ccccc5c4)CC3)nc2-c2ccc(C)cc2)c1
active: [1] 89.5 µM | [4] 90.4 µM | [5] 60.2 µM | [7] 76.1 µM
not listed: [10]
inactive: all other assays above

CC(C)CCO
not listed: [10]
inactive: all other assays above

C[C@](N)(Cc1ccc(O)c(O)c1)C(=O)O
active: [2] 58.4 µM
not listed: [10]
inactive: all other assays above

CC[C@H]1CC[C@H](NCc2cc3c(cc2OC)[C@H]2C[C@H]2C(=O)N3C)[C@H](c2ccccc2)N1
not listed: [4]
inactive: all other assays above

C1=CCCC=CCCC=CCC1
not listed: [4]
inactive: all other assays above

O=C(O)CCN(C1(C(=O)NO)CCCC1)S(=O)(=O)c1ccc(Oc2ccc(F)cc2)cc1
not listed: [10]
inactive: all other assays above

Cn1cnc([N+](=O)[O-])c1Sc1ncnc2nc[nH]c12
not listed: [4]
inactive: all other assays above

O=C(OC[C@H]1O[C@@H](OC(=O)c2cc(O)c(O)c(OC(=O)c3cc(O)c(O)c(O)c3)c2)[C@H](OC(=O)c2cc(O)c(O)c(OC(=O)c3cc(O)c(O)c(O)c3)c2)[C@@H](OC(=O)c2cc(O)c(O)c(OC(=O)c3cc(O)c(O)c(O)c3)c2)[C@@H]1OC(=O)c1cc(O)c(O)c(OC(=O)c2cc(O)c(O)c(O)c2)c1)c1cc(O)c(O)c(OC(=O)c2cc(O)c(O)c(O)c2)c1
active: [2] 15.1 µM | [7] 23.2 µM | [8] 14.5 µM | [9] 18.7 µM
not listed: [4]
inactive: all other assays above

O=C(NS(=O)(=O)/C=C/c1ccccc1)c1ccc(F)cc1Cl
not listed: [4]
inactive: all other assays above

CC(O)CN(CCN(CC(C)O)CC(C)O)CC(C)O (stereo unspecified)
not listed: [10]
inactive: all other assays above

On1ccccc1=S
active: [10] 21.5 µM | [5] 5.96 µM | [7] 8.59 µM | [9] 3.98 µM
not listed: [4]
inactive: all other assays above

CC[C@H]1OC(=O)[C@H](C)[C@@H](O[C@H]2C[C@@](C)(OC)[C@@H](O)[C@H](C)O2)[C@H](C)[C@@H](O[C@@H]2O[C@H](C)C[C@H](N(C)C)[C@H]2O)[C@](C)(O)C[C@@H](C)C(=O)[C@H](C)[C@@H](O)[C@]1(C)O
not listed: [10]
inactive: all other assays above

Nc1ccc(Nc2ccccc2)cc1
active: [1] 29.9 µM | [10] 42.1 µM | [7] 33.3 µM
not listed: [4]
inactive: all other assays above

Cc1c(-c2cccnc2)c2ccccc2n1CCCCC(=O)O
not listed: [4]
inactive: all other assays above

CC(=O)OC[C@H]1O[C@@](COC(C)=O)(O[C@H]2O[C@H](COC(C)=O)[C@@H](OC(C)=O)[C@H](OC(C)=O)[C@H]2OC(C)=O)[C@@H](OC(C)=O)[C@@H]1OC(C)=O
not listed: [4]
inactive: all other assays above

CCCCC(CC)COC(=O)CCCCCCCCC(=O)OCC(CC)CCCC (stereo unspecified)
inactive: [5] | [6] | [7] | [9]
active: [1] 68.2 µM | [2] 83.4 µM | [3] 87.6 µM | [4] 116 µM | [8] 36.5 µM

CCN(C(=O)c1cc(C)cc(OC[C@H](C)Nc2ccncc2)c1)C(C)C
not listed: [10]
inactive: all other assays above

CCn1nc(Cc2ccccc2)cc1C1CCN(C[C@H]2C[C@H](N(C)[C@@H](C(=O)O)C(C)C)C[C@@H]2c2cccc(F)c2)CC1
not listed: [4] | [10]
inactive: all other assays above

O=C(CCCCCCCCc1cccnc1)N1CCC(C=C(c2ccccc2)c2ccccc2)CC1
not listed: [10]
inactive: all other assays above

CCCCCCCCCCCCCCCO
not listed: [4] | [10]
inactive: all other assays above

CNCc1ccc(NC(=O)c2c[nH]c3c2C(=O)CCC3)cc1
not listed: [10]
inactive: all other assays above
